# Source: the supplement of paper PMC3334620
# Over roughly 33,000 sequences, “E-score (-0.5 to 0.5)” has its median near -0.054; the highest 2% begin near 0.35. Many of the other results were omitted from the sample, so the highest values are more common in it than they were.
# Molecular target: T1, Stb5 (UniProt P38699)
# T1 sequence: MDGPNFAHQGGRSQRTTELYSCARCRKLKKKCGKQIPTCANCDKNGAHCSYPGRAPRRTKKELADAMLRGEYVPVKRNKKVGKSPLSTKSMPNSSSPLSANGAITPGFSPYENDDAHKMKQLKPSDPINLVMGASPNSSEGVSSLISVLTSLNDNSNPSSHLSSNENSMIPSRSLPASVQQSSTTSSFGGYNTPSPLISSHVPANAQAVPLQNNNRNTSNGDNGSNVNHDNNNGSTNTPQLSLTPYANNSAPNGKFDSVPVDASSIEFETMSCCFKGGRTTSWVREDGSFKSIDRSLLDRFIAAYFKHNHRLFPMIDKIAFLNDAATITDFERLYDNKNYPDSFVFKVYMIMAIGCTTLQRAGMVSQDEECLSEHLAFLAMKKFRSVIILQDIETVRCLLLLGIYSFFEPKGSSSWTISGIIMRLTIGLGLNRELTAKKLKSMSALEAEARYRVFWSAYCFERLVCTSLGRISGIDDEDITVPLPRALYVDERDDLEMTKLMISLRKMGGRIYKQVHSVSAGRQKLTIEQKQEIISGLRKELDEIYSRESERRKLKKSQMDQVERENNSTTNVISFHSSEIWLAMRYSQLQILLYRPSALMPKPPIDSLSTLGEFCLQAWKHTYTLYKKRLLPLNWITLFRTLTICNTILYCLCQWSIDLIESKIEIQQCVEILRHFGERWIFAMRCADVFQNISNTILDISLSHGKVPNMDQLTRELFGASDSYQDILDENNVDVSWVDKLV
# Test: PBM E-score (8-mer binding enrichment) (E-score (-0.5 to 0.5)); higher = stronger / more preferred TF binding
# Conditions: protein concentration: 200 nM; construct: GST-full length
# In short: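 PURExpress in vitro transcription/translation supplied GST-tagged yeast transcription factors, either full-length or DNA-binding domain. Applied at about 100-200 nM to universal all-10-mer Agilent arrays double-stranded by primer extension, the bound protein was detected with fluorescent anti-GST. E-scores, modified Wilcoxon-Mann-Whitney statistics, were given by the Universal PBM Analysis Suite to ungapped eight-base words pooled with their reverse complements after masliner normalisation.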
row,Sequence,PBM E-score
1,GAGTCTGA,-0.308
2,TACCCCAA,-0.157
3,CGTCCCGC,0.2
4,AAACGGAT,0.197
5,AATGCCGA,0.419
6,CTTACCGC,0.193
7,CCGCCGAG,0.28
8,AGGCGTTG,-0.11
9,ACCACCGT,0.354
10,CCGAACTA,0.177
11,ATGAACGA,-0.0854
12,ACCCCCCT,-0.245
13,ATTGCCGG,0.408
14,AAAGCGGG,0.297
15,CTCTTAAA,-0.0109
16,CCAATCTA,-0.0421

row,Sequence,PBM E-score
1,ATTCCCGG,0.319
2,GGCCCGCC,0.303
3,CGGTATTA,0.472
4,CGCCGTTA,0.356
5,GCCCTACC,-0.0725
6,ACGGCAAG,-0.121
7,CCTGCCCC,0.0235
8,ATCCCGAG,0.161
9,ACTGAAGG,-0.139
10,ACTGGCCG,-0.0443
11,AAGACCAG,-0.107
12,AAGTTGGT,-0.133
13,CGGAGTGC,0.198
14,CTAAGTCC,0.245
15,GGCTTCTA,-0.04
16,GACACCTC,-0.0935
